Measured values taken from PubChem BioAssay AID588451 (Broad Institute, 2011).
Entries with a potency or affinity are not part of this list. Activity calls are given as the source filed them. No rule for the calls is given here.

Target: Luciferin 4-monooxygenase (Photinus pyralis) (UniProt P08659)
Experiment: inhibition of purified Photinus pyralis luciferase – biochemical, dry powder samples, plate reader, dose response (AID 588451)
Details: purified firefly luciferase, luminescence plate reader; series mostly up to 8 µM

Chain of Luciferin 4-monooxygenase (Photinus pyralis) (P08659 whole entry, looked up): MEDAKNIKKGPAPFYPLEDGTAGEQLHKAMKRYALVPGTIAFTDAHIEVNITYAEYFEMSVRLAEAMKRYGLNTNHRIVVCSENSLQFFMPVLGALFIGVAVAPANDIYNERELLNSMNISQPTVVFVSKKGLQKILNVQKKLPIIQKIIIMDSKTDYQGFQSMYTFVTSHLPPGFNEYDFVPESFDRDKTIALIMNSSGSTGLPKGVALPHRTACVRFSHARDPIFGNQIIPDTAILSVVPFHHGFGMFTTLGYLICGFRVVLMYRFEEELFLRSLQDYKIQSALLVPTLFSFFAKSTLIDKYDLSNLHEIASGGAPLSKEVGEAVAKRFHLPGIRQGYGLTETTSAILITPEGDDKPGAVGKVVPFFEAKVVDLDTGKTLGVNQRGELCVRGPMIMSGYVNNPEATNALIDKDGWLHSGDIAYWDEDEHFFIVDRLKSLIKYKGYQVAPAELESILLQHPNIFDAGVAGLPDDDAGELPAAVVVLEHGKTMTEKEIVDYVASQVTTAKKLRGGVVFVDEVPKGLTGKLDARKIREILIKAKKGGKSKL

Structure (SMILES): Cc1ccc(C(=O)N/N=C/c2ccc([N+](=O)[O-])s2)cc1
- outcome: inactive
